# Laboratory results as given in the supplement of paper PMC10105736.
# A number with no mark means an inactive call.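 The calls were made as follows: active = MAPPIT score above the 99th percentile of random reference set scores in the same batch; inactive = at or below it.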
# B1: croc (protein)
# chain: MHTLFSDQNSFTRHYAQTAAGYGSASAVAAASSASAAAAAHYAYDQYSRYPYSASAYGLGAPHQNKEIVKPPYSYIALIAMAIQNAADKKVTLNGIYQYIMERFPYYRDNKQGWQNSIRHNLSLNECFVKVARDDKKPGKGSYWTLDPDSYNMFDNGSFLRRRRRFKKKDVMREKEEAIKRQAMMNEKLAEMKPLKLMTNGILEAKHMAAHAAHFKKEPLMDLGCLSGKEVSHAAMLNSCHDSLAQMNHLAGGGVEHPGFTVDSLMNVYNPRIHHSAYPYHLNEDNLATVASSQMHHVHHAAAAHHAQQLQRHVAHVAHPLTPGGQGAGGQSSGHSPTTISTPHGPAHGGWYTPETPPSEPVPHNGQQGTPTHPGHNNNNSSSVLNHNGVGNGGGGGGGGGGGSSSVLTSSPTSALGFRDMIFEQNQSCQLDTGSPTGSLQSASPPASASVAAASAAAAAAVISSHHHHHHHHAALSGNLGQLGQLSNLSHYRPHVGHYQEYGIKYGV
# B2: hfp (protein)
# chain: MGSNDRASRSPRSDDQREISDMPATKRTRSDSGKSTDSKIPYLSQPLYDLKQTGDVKFGPGTRSALLGLLGGALPKLSSEQHDLVSKAKKYAMEQSIKMVLMKQTLAHQQQQLATQRTQVQRQQALALMCRVYVGSISFELKEDTIRVAFTPFGPIKSINMSWDPITQKHKGFAFVEYEIPEGAQLALEQMNGALMGGRNIKVGRPSNMPQAQQVIDEVQEEAKSFNRIYVASIHPDLSEEDIKSVFEAFGPILYCKLAQGTSLHTHKGYGFIEYANKQAMDEAIASMNLFDLGGQLLRVGRSITPPNALACPTTNSTMPTAAAVAAAAATAKIQALDAVASNAVLGLSQNTPVMAAGAVVTKVGAMPVVSAATSAAALHPALAQAAPALLPPGIFQAPTPVAPSLLGVPAGLQPLQAVVPTLPPPALLATPTLPMTVGGVGVGLVPTVATLAGAEASKGAAAAAALSAAANNAAVTAANLSENIKKAHEKQQEELQKKLMDEGDVQTLQQQENMSIKGQSARQLVMQRLMRPVDSRVIILRNMVGPEDVDETLQEEIQEECSKFGTVSRVIIFNEKQTENEDDDEAEIIVKIFVEFSAGAEAMRGKEALDGRFFGGRRVVAELYDQGIFDQGDLSG
# B3: CG1161 (protein)
# chain: MAHKRLFVYAVLLVICYLVGVTWAETAAQTFPAIGTNSNNNSNAQPAPVPAPAAPAAAAPLAKQVSAPTAAPPAKVIGQPVLAAPGKNSSNSSSTTECVCAGALLPRLDANGKELPICAECKCSHVARNTTLIKVVVIIVIWIISILVIYMLFLMCLDPLLNKRVKANYQEHTNEDDEPTPPLPAVNNQELSARANVLNRVGHQQDKWKRQVREQRRHIYDRHTMLN
# B4: rst (protein)
# chain: MLHTMQLLLLATIVGMVRSSPYTSYQNQRFAMEPQDQTAVVGARVTLPCRVINKQGTLQWTKDDFGLGTSRDLSGFERYAMVGSDEEGDYSLDIYPVMLDDDARYQCQVSPGPEGQPAIRSTFAGLTVLVPPEAPKITQGDVIYATEDRKVEIECVSVGGKPAAEITWIDGLGNVLTDNIEYTVIPLPDQRRFTAKSVLRLTPKKEHHNTNFSCQAQNTADRTYRSAKIRVEVKYAPKVKVNVMGSLPGGAGGSVGGAGGGSVHMSTGSRIVEHSQVRLECRADANPSDVRYRWFINDEPIIGGQKTEMVIRNVTRKFHDAIVKCEVQNSVGKSEDSETLDISYAPSFRQRPQSMEADVGSVVSLTCEVDSNPQPEIVWIQHPSDRVVGTSTNLTFSVSNETAGRYYCKANVPGYAEISADAYVYLKGSPAIGSQRTQYGLVGDTARIECFASSVPRARHVSWTFNGQEISSESGHDYSILVDAVPGGVKSTLIIRDSQAYHYGKYNCTVVNDYGNDVAEIQLQAKKSVSLLMTIVGGISVVAFLLVLTILVVVYIKCKKRTKLPPADVISEHQITKNGGVSCKLEPGDRTSNYSDLKVDISGGYVPYGDYSTHYSPPPQYLTTCSTKSNGSSTIMQNNHQNQLQLQQQQQQSHHQHHTQTTTLPMTFLTNSSGGSLTGSIIGSREIRQDNGLPSLQSTTASVVSSSPNGSCSNQSTTAATTTTTHVVVPSSMALSVDPRYSAIYGNPYLRSSNSSLLPPPTAV
# B5: ND-ACP (protein)
# chain: MSFTQIARSCSRLAATLAPRRVASGILIQSQASRMMHRIAVPSMTSQLSQECRGRWQTQLVRKYSAKPPLSLKLINERVLLVLKLYDKIDPSKLNVESHFINDLGLDSLDHVEVIMAMEDEFGFEIPDSDAEKLLKPADIIKYVADKEDVYE
# B6: Snp (protein)
# chain: MALIKLARQLGLIDTIYVDGARPDPNNDPEESFNEDEVTEANSVPAKSKKSRKSKRLAMQPYSYVIAVDFEATCWEKQAPPEWREAEIIEFPAVLVNLKTGKIEAEFHQYILPFESPRLSAYCTELTGIQQKTVDSGMPLRTAIVMFNEWLRNEMRARNLTLPKMNKSNILGNCAFVTWTDWDFGICLAKECSRKGIRKPAYFNQWIDVRAIYRSWYKYRPCNFTDALSHVGLAFEGKAHSGIDDAKNLGALMCKMVRDGALFSITKDLTPYQQLNPRFVL
# B7: Pof (protein)
# chain: MDSKRAALESGDGPDAKRLDTTDDQDKEASGGDGSQVMLAKHVAPYTGHGCTPPMESYLFEPTPAGSQLLPWKTSVDLDNDAELEKPTSDKKPDTAKLSRRELAKMRREHTLRALALERELTNKPGQTPASEVLLVRFPDPEITAPMLAGLSKDIRDVVLPISVAPRYCLVHLKAGADVEATICDINRVRFGTGHLRAELKPFSDEEQAEFIDPCSLYVGNIPFNMTTSAIKAYFANAMRVDIGVLKREKRARYAFVRYASPDQTMEAFKELVDSPLNSRTLTVRYRRLRKRAGMPMVQCATSFQALQSPNGDDDNTDCKVISPPPLESIIISDSDNCSDSSGNGKEDGKRKKKINEQEREIEKLKRQMAEYGAIIKSLQFRQNSLEDTFIPDLTPKVEPSVNPTGCLLGSNAVHLMRDIKKECDYLGIPDPVPATKPTTQAQDDSQKKAKRSCFGRLFTGPFRRGTSAMKTADEYEKDDRLEELYAQLERDPDP
# B8: eEF1beta (protein)
# chain: MAFGDVTTPQGLKELNAFLADNSYISGYTPSKADLSVFDALGKAPSADNVNVARWYRHIASFEAAERAAWSGTPLPQLAGGKPTVAAAAKPAADDDDDVDLFGSDDEEDEEAERIKQERVAAYAAKKSKKPALIAKSSVLLDVKPWDDETDMKEMENNVRTIEMDGLLWGASKLVPVGYGINKLQIMCVIEDDKVSIDLLQEKIEEFEDFVQSVDIAAFNKI
# B9: insv (protein)
# chain: MENQYQRIVSATAREDSQARRSKPLFLNAWSQTSSVDFEVLRSISAPDPQVEVENRALRDKVRYLEAKLQQHKDLLSQIHATSARMQQASSLLAESRPPTPPAVQSHHILTPPSSEICAPAQNPQILDYKIISAPDDADAIEIRLAAESLNSLSTSADSDRLEICLGDENHQQSNHHNSQQQYRISNGIKRDGSSESADTPLQFIKRRKLQEIQLQEEIPRQNIKLPAKPQVKARNGSFTDLNKGQQQNMDNVMVSIGPNNTCVPASVFENINWSVCSLATRKLLVTIFDRETLATHSMTGKPSPAFKDQDKPLKRMLDPGKIQDIIFAVTHKCNASEKEVRNAITTKCADENKMMKIQNVKRRSSGIKHEKENII
# B10: GstE14 (protein)
# chain: MSQPKPILYYDERSPPVRSCLMLIKLLDIDVELRFVNLFKGEQFQKDFLALNPQHSVPTLVHGDLVLTDSHAILIHLAEKFDEGGSLWPQEHAERMKVLNLLLFECSFLFRRDSDFMSATVRQGFANVDVAHHERKLTEAYIIMERYLENSDFMAGPQLTLADLSIVTTLSTVNLMFPLSQFPRLRRWFTAMQQLDAYEANCSGLEKLRQTMESVGSFQFPSSSAVVTEKVE
# B11: H15 (protein)
# chain: MLLSNQPANTKPQQTPSPSQTQNFKSKLQQQIVSAAAAAAANIANGSSHHHHHQNHHHHHPLNNHHNHNHNQHNISFATDFSIAAIMARGGNAPSSREPSERSLSPASVERYSGQDADDDVDVDVVDCSDSEMPSATAAAAAAATTAAAAAAALQAQQQARQALRVAQQQQQQQQQQRQQTHHHATTGKQQRQHHNHHSSNTNNSSNSGNSNTNSKSSSQRGRSAAAVGAAATPSPPPPPPSQSPEELERLSPEESPAQQPTPKIVGSCNCDDLTPVQCHLETKELWDKFHELGTEMIITKSGRRMFPTVRVSFSGPLRQIQPADRYAVLLDVVPLDSRRYRYAYHRSSWLVAGKADPPPPSRIYAHPDCPLSPEALRKQVVSFEKVKLTNNEMDKSGQVVLNSMHRYQPRIHLVRLSHGQSIPGSPKELQDMDHKTFVFPETVFTAVTAYQNQLITKLKIDSNPFAKGFRDSSRLSDFDRDPMDAFFFDQHMRTAPLRFFPDPLMSQLTPQEADAASMALLEKARQHLQMFGRSPYTEMLLPHLYQRSAAPPPPPPAPHLSAFQLGMWQQQWPQLTAGFLASANQQAALALAAAGANRTPPPSMAVAPPAPATPTSSCGSASPDLRARPQLNHYPQRFSPYQVPQHQASPPASNRAESP
# B12: Sce (protein)
# chain: MTSLDPAPNKTWELSLYELQRKPQEVITDSTEIAVSPRSLHSELMCPICLDMLKKTMTTKECLHRFCSDCIVTALRSGNKECPTCRKKLVSKRSLRADPNFDLLISKIYPSREEYEAIQEKVMAKFNQTQSQQALVNSINEGIKLQSQNRPQRFRTKGGGGGGGGGGNGNGAANVAAPPAPGAPTAVGRNASNQMHVHDTASNDSNSNTNSIDRENRDPGHSGTSAASAITSASNAAPSSSANSGASTSATRMQVDDASNPPSVRSTPSPVPSNSSSSKPKRAMSVLTSERSEESESDSQMDCRTEGDSNIDTEGEGNGELGINDEIELVFKPHPTEMSADNQLIRALKENCVRYIKTTANATVDHLSKYLAMRLTLDLGADLPEACRVLNFCIYVAPQPQQLVILNGNQTLHQVNDKFWKVNKPMEMYYSWKKT
# B13: peg (protein)
# chain: MKLSAVLLAIALLALSLVQCLGLPDPSTKCVMECDTQEYRSICAADDKGSTKTYRNLCVMKTENCLQNANFQKISDKECP
# Experiments:
# Test in all cases: MAPPIT interaction score (arbitrary units); higher = stronger binary interaction signal, active = hit call of the paper
# opa = settings: MAPPIT configuration: N-N; pair source set: Finley_Y2H
# prd = settings: MAPPIT configuration: N-N; pair source set: Finley_Y2H
# rux = settings: MAPPIT configuration: N-N; pair source set: Finley_Y2H
# nw = settings: MAPPIT configuration: N-N; pair source set: RRS
# rst = settings: pair source set: Lit-BM-16
# orb = settings: MAPPIT configuration: N-N; pair source set: DPIM
# pip = settings: MAPPIT configuration: N-N; pair source set: Lit-BS-16
# salr = settings: MAPPIT configuration: N-N; pair source set: Finley_Y2H
# ox = settings: MAPPIT configuration: N-N; pair source set: Curagen_low_conf
# sac = settings: MAPPIT configuration: N-N; pair source set: RRS
# poly = settings: MAPPIT configuration: N-C; pair source set: screen_3
# otp = settings: MAPPIT configuration: N-N; pair source set: screen_2
# ord = settings: MAPPIT configuration: N-N; pair source set: Lit-BM-16
# ras = settings: MAPPIT configuration: N-N; pair source set: Finley_Y2H
# 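Also: HEK293T cells with Epo stimulation, STAT-responsive firefly luciferase reporter, fold induction versus unstimulated cells divided by the larger fold induction of two negative controls lacking either bait or prey.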
binder,measurement,setting,value
B1,MAPPIT interaction score,opa,-0.778
same,MAPPIT interaction score,prd,-0.752
B2,MAPPIT interaction score,rux,0.808
B3,MAPPIT interaction score,nw,0.0762
B4,MAPPIT interaction score,rst; MAPPIT configuration: N-C,1.64
same,MAPPIT interaction score,rst; MAPPIT configuration: N-N,0.661
B5,MAPPIT interaction score,orb,0.0809
B6,MAPPIT interaction score,pip,-0.236
B7,MAPPIT interaction score,salr,0.283
B8,MAPPIT interaction score,ox,0.286
B9,MAPPIT interaction score,sac,-0.275
B10,MAPPIT interaction score,poly,-0.119
B11,MAPPIT interaction score,otp,0.104
B12,MAPPIT interaction score,ord,1.68
B13,MAPPIT interaction score,ras,-1.69
